Source: PubChem BioAssay
A selection: hits, their analogues and other compounds. The true share with any hit is near 9.2%.
Rab9 promoter act: qHTS Assay for Rab9 Promoter Activators; Huh7 Rab9 promoter-luciferase reporter, luminescence, 24 h; Potency, µM (top dose mostly 9.22 µM), usual class: activators; 320,000 tested, 2.8% active; note: nearly all actives have a fitted effect of over 60% in size
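Stable Rab9-luc Huh7, 1500 cells/well, 2 h settle; cmpd in DMSO, 24 h, 37 °C/5% CO2; luciferase reagent 10 min RT; luminescence.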
SMN2 splice enh: qHTS Assay for Enhancers of SMN2 Splice Variant Expression | AID 1458, 2008 | Potency, µM (series often up to 46.1 µM), most hits filed as activators | 210,000 tested, 2.8% active | HEK293 SMN2-luciferase splicing reporter, luminescence, 30-36 h; note: nearly all actives have a fitted effect of over 55% in size
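qHTS luciferase splicing reporter: luminescence rises when SMN2 exon 7 is included in transfected HEK293 cells. Compound exposure lasted 30-36 h at 37C, with 4.5 mM final sodium butyrate as control, followed by a ONE-Glo read.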
ELG1 repair inh: qHTS screen for small molecules that inhibit ELG1-dependent DNA repair in human embryonic kidney (HEK293T) cells expressing luciferase-tagged ELG1; HEK293T ELG1-luciferase reporter, luminescence, 16 h; DNA damage induced by 5-fluorouridine; Potency, µM (top dose mostly 46.1 µM), most hits filed as inhibitors; AID 504467, 2011; 330,000 tested, 2.3% active; note: nearly all actives have a fitted effect of over 55% in size
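Reporter activity after DNA damage by 5-fluorouridine is monitored. Compound-treated cells incubate 16 hr at 37 °C, then ONE-Glo is added for 30 min before luminescence reading.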
FLuc counter: qHTS profiling assay for firefly luciferase inhibitor/activator using purifed enzyme and Km concentrations of substrates (counterscreen for miR-21 project); Luciferin 4-monooxygenase (Photinus pyralis), P08659; purified FLuc, Km substrates, luminescence inhibition; Potency, µM (series often up to 57.5 µM), hits mostly inhibitors; 360,000 tested, 6.9% active; AID 588342, 2011; note: nearly all actives have a fitted effect of over 55% in size
Target sequence (P08659 whole entry, looked up): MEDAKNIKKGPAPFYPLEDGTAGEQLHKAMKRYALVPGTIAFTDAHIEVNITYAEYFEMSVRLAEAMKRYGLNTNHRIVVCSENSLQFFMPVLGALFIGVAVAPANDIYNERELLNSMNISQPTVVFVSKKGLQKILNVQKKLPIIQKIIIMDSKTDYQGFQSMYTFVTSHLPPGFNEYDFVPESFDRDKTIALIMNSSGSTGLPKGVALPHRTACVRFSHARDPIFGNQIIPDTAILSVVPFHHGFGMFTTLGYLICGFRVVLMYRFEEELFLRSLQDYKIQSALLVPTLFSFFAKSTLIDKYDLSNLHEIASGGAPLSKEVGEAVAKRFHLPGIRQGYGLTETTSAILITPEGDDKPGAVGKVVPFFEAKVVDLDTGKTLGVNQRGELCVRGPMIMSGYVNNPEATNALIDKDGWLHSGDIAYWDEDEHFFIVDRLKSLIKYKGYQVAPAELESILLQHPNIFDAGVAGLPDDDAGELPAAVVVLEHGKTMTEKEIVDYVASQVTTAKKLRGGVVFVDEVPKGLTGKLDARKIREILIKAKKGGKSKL
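Biochemical qHTS of compounds, final roughly 60 µM downward over six points, against 10 nM purified firefly luciferase using Km concentrations of substrates (10 uM D-luciferin, 10 uM ATP) in Tris acetate pH 7.5 buffer; luminescence output.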
NPC1 prom act: qHTS Assay for NPC1 Promoter Activators | Huh7 NPC1 promoter luciferase reporter, 24 h | 320,000 tested, 2.4% active | Potency, µM (top dose mostly 9.22 µM), most hits filed as activators; note: nearly all actives have a fitted effect of over 60% in size
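Readout is luciferase luminescence, reflecting NPC1 promoter activation in stably transfected Huh7 cells after 24 h compound exposure at 37 °C in reduced-serum medium with 10% FBS.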
ELG1 genotoxic: qHTS screen for small molecules that induce genotoxicity in human embryonic kidney (HEK293T) cells expressing luciferase-tagged ELG1; HEK293T ELG1-luciferase reporter, luminescence, 16 h; Potency, µM (highest dose often 46 µM), most hits filed as activators; 330,000 tested, 1.3% active; note: nearly all actives have a fitted effect of over 60% in size
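16 hr compound incubation (37 °C, 5% CO2) of HEK293T cells carrying luciferase-tagged ELG1; luciferase then measured by ONE-Glo luminescence after 30 min at RT.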
Each line names hits and unclear results; the compound was inactive in the other large screens. Calls come from the whole dose curve; as a rule, active = well fitted curve in the direction sought with a large enough effect; inconclusive = small, poorly fitted or top-dose-only effect, or another doubt; inactive = no such curve, though single readings can be large; an effect the other way counts as inactive or inconclusive.

COc1ccc(NC(=O)Cn2c(=O)oc3cc(S(=O)(=O)N4CCC(C)CC4)ccc32)c(OC)c1	FLuc counter inconclusive (no result: Rab9 promoter act, ELG1 repair inh, NPC1 prom act, ELG1 genotoxic)
Cn1c(SCC(=O)Nc2ccc(NC(=O)c3cccc(F)c3)cc2)nnc1-c1ccncc1	ELG1 repair inh inconclusive, ELG1 genotoxic inconclusive (no result: SMN2 splice enh)
CN(C)/C=N/c1ncc(C(=O)c2ccc(Cl)cc2)s1	ELG1 repair inh inconclusive, FLuc counter inconclusive, ELG1 genotoxic 16.4µM
CC(C)C(C)(C)C(C)(C)C(C)(C)S	none (no result: Rab9 promoter act, ELG1 repair inh, FLuc counter, NPC1 prom act, ELG1 genotoxic)
CSc1ncc(C(=O)N2CCN(c3cccc(Cl)c3)CC2)c(C)n1	none (no result: Rab9 promoter act, SMN2 splice enh, ELG1 repair inh, NPC1 prom act, ELG1 genotoxic)
Cc1ccc2oc(-c3ccc(C)c(NC(=O)C(C)(C)Oc4ccc(Cl)cc4)c3)nc2c1	SMN2 splice enh inconclusive, FLuc counter 3.8µM (no result: Rab9 promoter act, ELG1 repair inh, NPC1 prom act, ELG1 genotoxic)
Cn1c(NNC(=O)c2ccc(C(C)(C)C)cc2)cc(=O)n(C)c1=O	none
COc1ccccc1CNS(=O)(=O)c1ccc2c(c1)NC(=O)C(C)C(=O)N2 (stereo not given)	none (no result: Rab9 promoter act, SMN2 splice enh, ELG1 repair inh, NPC1 prom act, ELG1 genotoxic)
O=C(Nc1nc(-c2ccc(S(=O)(=O)N3CCCCCC3)cc2)cs1)c1ccccc1	ELG1 repair inh 7.31µM
COc1ccccc1N1CCN(C(=O)Cn2c(=O)nc(-c3ccccc3)c3cc(Cl)ccc32)CC1	none (no result: Rab9 promoter act, SMN2 splice enh, ELG1 repair inh, NPC1 prom act, ELG1 genotoxic)
Cc1ccc(-n2c(=O)c3sccc3n(Cc3cc(=O)n4ccccc4n3)c2=O)cc1F	none
O=C(c1ccc(Cl)cc1)c1cnc(Nc2ccccc2Cl)s1	Rab9 promoter act 1.12µM, SMN2 splice enh 22.4µM, ELG1 repair inh inconclusive, FLuc counter 1.51µM, NPC1 prom act 1.78µM, ELG1 genotoxic inconclusive
O=C(Nc1ccccc1OCc1ccccc1)c1ccccc1Br	none (no result: SMN2 splice enh)
C#CCn1c(/C=C/c2ccc(Cl)cc2)nc2ccccc21	SMN2 splice enh 2.5µM, FLuc counter 0.19µM (no result: Rab9 promoter act, ELG1 repair inh, NPC1 prom act, ELG1 genotoxic)
Cc1ccc(C)c(N2CCN(C(=O)c3ccc(CS(=O)(=O)c4ccccc4C)o3)CC2)c1	ELG1 repair inh 26µM
CCOC(=O)N/N=C\c1ccc(OC/C=C/c2ccccc2)c(OC)c1	FLuc counter 12µM (no result: SMN2 splice enh)
Cn1nc(C(C)(C)C)cc1C(=O)O	none
CCCOc1ccc(C(=O)Nc2cccc(-c3nc4ccccc4[nH]3)c2)cc1	SMN2 splice enh inconclusive, FLuc counter 4.78µM (no result: Rab9 promoter act, ELG1 repair inh, NPC1 prom act, ELG1 genotoxic)
COc1ccc(Cc2nc(-c3ccc(-n4cccc4)cc3)no2)cc1	none
CCOc1ccc(/C=C2\SC(=S)N(CC(=O)Nc3ccccn3)C2=O)cc1	ELG1 repair inh inconclusive, FLuc counter 21.3µM (no result: SMN2 splice enh)
c1ccc2c(c1)[nH]c1c(NCC3CCCO3)ncnc12 (stereo not given)	ELG1 repair inh 15µM (no result: SMN2 splice enh)
COc1cccc(/C=N\NC(C)=O)c1OC/C=C/c1ccccc1	ELG1 repair inh 20.6µM (no result: SMN2 splice enh)
COc1cc(-c2nnc(CSc3nnc(Nc4ccc(C(C)C)cc4)s3)o2)cc(OC)c1OC	SMN2 splice enh inconclusive, ELG1 repair inh 6.5µM, FLuc counter 5.4µM
